Results as given in PubChem BioAssay (NCATS).
Inconclusive results are not listed. Active and inactive are the calls of the source. Unless noted, calls come from the whole dose curve; as a rule, active = well fitted curve in the direction sought with a large enough effect; inconclusive = small, poorly fitted or top-dose-only effect, or another doubt; inactive = no such curve, though single readings can be large; an effect the other way counts as inactive or inconclusive.

Assays:
[1] = qHTS profiling for inhibitors of Plasmodium falciparum proliferation (AID 504749);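 note: 0% = DMSO vehicle and full inhibition = artemisinin control; nearly all actives have a fitted effect of over 60% in size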; details: P. falciparum in erythrocytes, SYBR Green DNA, 72 h
In short: (§1)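 Infected RBCs, 0.3% parasitemia/2.5% Hct final; cpd 72 h, 37 C, 5% CO2; lysis buffer with saponin/triton/SYBR Green I, o/n RT dark; FI 485/535; norm. to artemisinin (0.29 uM) and DMSO.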

[2] = test system: 3D7; assay: as above; details: P. falciparum in erythrocytes, SYBR Green DNA, 72 h; series mostly up to 28.7 µM
In short: as §1

[3] = test system: 7G8; assay: as above; details: P. falciparum in erythrocytes, SYBR Green DNA, 72 h; series mostly up to 28.7 µM
In short: as §1

[4] = test system: AA1029; assay: as above; details: P. falciparum in erythrocytes, SYBR Green DNA, 72 h; series mostly up to 28.7 µM
In short: as §1

[5] = test system: AS120; assay: as above; details: P. falciparum in erythrocytes, SYBR Green DNA, 72 h; series mostly up to 28.7 µM
In short: as §1

[6] = test system: ATS189; assay: as above; details: P. falciparum in erythrocytes, SYBR Green DNA, 72 h; series mostly up to 28.7 µM
In short: as §1

[7] = test system: ATS95; assay: as above; details: P. falciparum in erythrocytes, SYBR Green DNA, 72 h; series mostly up to 28.7 µM
In short: as §1

[8] = test system: C2A; assay: as above; details: P. falciparum in erythrocytes, SYBR Green DNA, 72 h; series mostly up to 28.7 µM
In short: as §1

[9] = test system: CP185; assay: as above; details: P. falciparum in erythrocytes, SYBR Green DNA, 72 h; series mostly up to 28.7 µM
In short: as §1

[10] = test system: CP191; assay: as above; details: P. falciparum in erythrocytes, SYBR Green DNA, 72 h; series mostly up to 28.7 µM
In short: as §1

[11] = test system: CP192; assay: as above; details: P. falciparum in erythrocytes, SYBR Green DNA, 72 h; series mostly up to 28.7 µM
In short: as §1

[12] = test system: CP194; assay: as above; details: P. falciparum in erythrocytes, SYBR Green DNA, 72 h; series mostly up to 28.7 µM
In short: as §1

[13] = test system: CP201; assay: as above; details: P. falciparum in erythrocytes, SYBR Green DNA, 72 h; series mostly up to 28.7 µM
In short: as §1

[14] = test system: CP203; assay: as above; details: P. falciparum in erythrocytes, SYBR Green DNA, 72 h; series mostly up to 28.7 µM
In short: as §1

[15] = qHTS Counterscreen for compound interference against the NCATS DSHEA and TCM libraries (AID 1919978); details: firefly luciferase detection reagent interference, luminescence;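 note: compounds preincubated with 1 µM D-luciferin or buffer before detection reagent; % of control where 0% means no effect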
In short: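 Compounds, titrated from 19.5 nM to 39.8 uM final, were pinned onto 1 uM D-luciferin or plain 100 mM potassium phosphate. After 15 min at room temperature, luciferin detection reagent was added for 30 min before the luminescence read.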

[16] = Dual reporter qHTS for agonist of Pregnane X Receptor (hPXR) against the NCATS DSHEA and TCM libraries: Fluorescence readout (AID 1920058); details: PXR dual reporter cells; series mostly up to 40 µM; note: 0% is about no effect
In short: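 HepG2 hPXR-Luc, 2000 cells/well, 5 h attach; cpds ~24 h, 37 °C/5% CO2; CellTiter-Fluor 1 h; fluor. Ex/Em 405/540 nm = viability.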

[17] = biological target: Nuclear receptor subfamily 1 group I member 2 (Homo sapiens) (UniProt O75469); assay: Dual reporter qHTS for agonist of Pregnane X Receptor (hPXR) against the NCATS DSHEA and TCM libraries: Luminescence readout (AID 1920059); details: hPXR dual reporter cells, luciferase luminescence agonist; series mostly up to 40 µM; note: 0% is about no effect
In short: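 Luminescent PXR reporter read (ONE-Glo) after a CellTiter-Fluor viability read, following 24 h, 37C treatment of HepG2 cells stably carrying hPXR-Luc.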

[18] = biological target: Nuclear receptor subfamily 1 group I member 2 (Homo sapiens) (UniProt O75469); assay: Dual reporter qHTS for antagonist of Pregnane X Receptor (hPXR) against the NCATS DSHEA and TCM libraries: Luminescence Readout (AID 1920060); details: hPXR dual reporter cells, luciferase luminescence, antagonist mode; series mostly up to 40 µM; note: 0% is about no effect
In short: (§2)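 Rifampicin-stimulated (2 uM final) hPXR-luciferase HepG2 cells were treated for 24 h with DSNP/TCM substances. Viability came from CellTiter-Fluor fluorescence, reporter activity from ONE-Glo luminescence.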

[19] = Dual reporter qHTS for antagonist of Pregnane X Receptor (hPXR) against the NCATS DSHEA and TCM libraries: Fluorescence Readout (AID 1920061); details: PXR dual reporter cells, antagonist mode; series mostly up to 40 µM; note: 0% is about no effect
In short: as §2

[20] = qHTS drug screen for cell cycle checkpoint inhibitors in PARPi-resistant BRCA-mutant ovarian cancer cell lines. (AID 1963452; calls by dose curve); details: PEO1/OlaR viability, CellTiter-Glo luminescence, 96 h, stronger effect = lower value
In short: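 PEO1, PEO4 and PEO1/OlaR ovarian cancer cells, 600 per well, exposed 96 h at 37C to a dilution series. Viability read by CellTiter-Glo luminescence, normalized to DMSO and empty wells; activity summarized as Z-AUC.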

[21] = at 28.7 µM (top of the series), parasite line A
[22] = at 28.7 µM (top of the series), parasite line B
[23] = measured here: PEO1 parental Z-AUC

Nuclear receptor subfamily 1 group I member 2 (Homo sapiens), sequence (O75469 whole entry, looked up): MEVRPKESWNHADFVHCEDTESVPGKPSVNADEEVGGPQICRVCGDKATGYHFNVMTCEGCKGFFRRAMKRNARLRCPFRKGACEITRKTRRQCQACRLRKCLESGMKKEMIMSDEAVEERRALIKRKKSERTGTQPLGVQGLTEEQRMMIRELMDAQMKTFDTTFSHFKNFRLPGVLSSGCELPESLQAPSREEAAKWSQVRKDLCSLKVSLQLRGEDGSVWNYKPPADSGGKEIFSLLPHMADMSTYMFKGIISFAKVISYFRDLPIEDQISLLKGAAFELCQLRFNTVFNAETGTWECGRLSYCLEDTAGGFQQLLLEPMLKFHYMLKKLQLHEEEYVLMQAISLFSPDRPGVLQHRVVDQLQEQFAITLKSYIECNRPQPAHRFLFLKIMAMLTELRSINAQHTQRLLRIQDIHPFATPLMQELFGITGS

Nc1ccc(O)c(C(=O)O)c1
inactive: activity, negative = inhibition [1, 21] -0.61% | activity, negative = inhibition [1, 22] -10.7% | Potency [2] | Potency [3] | Potency [4] | Potency [5] | Potency [6] | Potency [7] | Potency [8] | Potency [9] | Potency [10] | Potency [11] | Potency [12] | Potency [13] | Potency [14]

CCCCCCCCCCCCCCCCCC(=O)O
inactive: max response [15] 4.77% | outcome [16] | outcome [17] | outcome [18] | outcome [19] | activity, negative = inhibition [1, 21] -10.1% | activity, negative = inhibition [1, 22] -2.97% | Potency [2] | Potency [3] | Potency [4] | Potency [5] | Potency [6] | Potency [7] | Potency [8] | Potency [9] | Potency [10] | Potency [11] | Potency [12] | Potency [13] | Potency [14]

O=C(Nc1ccc2c(c1)CCN(Cc1ncn[nH]1)C2)c1ccccc1-c1ccc(C(F)(F)F)cc1
0.47: Z-AUC ([20]; measured here: PEO4 Z-AUC)
-0.291: Z-AUC [20, 23]
inactive: Z-AUC [20] -0.0591

N#C/C(=C\c1ccc(O)c(O)c1)C(=O)NCc1ccccc1
0.772: Z-AUC ([20]; measured here: PEO4 Z-AUC)
inactive: Z-AUC [20] 1.6
1.01: Z-AUC [20, 23]

O=C(O)[C@H](CC(=O)N1C[C@H]2CCCC[C@H]2C1)Cc1ccccc1
inactive: activity, negative = inhibition [1, 21] 9.74% | activity, negative = inhibition [1, 22] 2.21% | Potency [2] | Potency [3] | Potency [4] | Potency [5] | Potency [6] | Potency [7] | Potency [8] | Potency [9] | Potency [10] | Potency [11] | Potency [12] | Potency [13] | Potency [14]

C=CCc1cccc(/C=N/NC(=O)CN2CCN(Cc3ccccc3)CC2)c1O
inactive: Z-AUC [20] 0.78
0.857: Z-AUC [20, 23]
0.395: Z-AUC ([20]; measured here: PEO4 Z-AUC)

Cc1ccc(C(=O)c2ccc(CC(=O)O)n2C)cc1
inactive: activity, negative = inhibition ([1]; at 12.8 µM (top of the series), parasite line A) -5.58% | activity, negative = inhibition ([1]; at 12.8 µM (top of the series), parasite line B) 10.6% | Potency [2] | Potency [3] | Potency [4] | Potency [5] | Potency [6] | Potency [7] | Potency [8] | Potency [9] | Potency [10] | Potency [11] | Potency [12] | Potency [13] | Potency [14]

CC1(C)[C@@H](O)CC[C@]2(C)[C@H]3C(=O)C=C4[C@@H]5C[C@@](C)(C(=O)O)CC[C@]5(C)CC[C@@]4(C)[C@]3(C)CC[C@@H]12
inactive: Z-AUC [20] 0.796 | activity, negative = inhibition [1, 21] -3.83% | activity, negative = inhibition [1, 22] -0.325% | Potency [2] | Potency [3] | Potency [4] | Potency [5] | Potency [6] | Potency [7] | Potency [8] | Potency [9] | Potency [10] | Potency [11] | Potency [12] | Potency [13] | Potency [14]
0.997: Z-AUC ([20]; measured here: PEO4 Z-AUC)
1.38: Z-AUC [20, 23]

O=C(OCc1ccccc1)c1ccccc1
inactive: activity, negative = inhibition [1, 21] -9.71% | activity, negative = inhibition [1, 22] -8.05% | Potency [2] | Potency [3] | Potency [4] | Potency [5] | Potency [6] | Potency [7] | Potency [8] | Potency [9] | Potency [10] | Potency [11] | Potency [12] | Potency [13] | Potency [14]
